For six molecules, AC50 and outcome results are on record in PubChem BioAssay (EPA / NIEHS).

Molecules are shown by their SMILES. Active and inactive are the calls of the source. Rule for the calls: active = hit-call score of the fitted dose curve at least 0.9, where 1 is the maximum; inactive = score below 0.9.

Holding throughout (details): mRNA level, 48 h; actives raise or lower the signal
Read-out in experiment [1]: Heat shock 70 kDa protein 1 (HSPA1A), gene 3303
The experiment in a line: LTEA_HepaRG_HSPA1A: Life Technologies and Expression Analysis (LTEA) Assay for Heat shock 70 kDa protein 1 (HSPA1A) using HepaRG (AID 2283502). The procedure, abridged: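 HSPA1A induction in human HepaRG liver cells is measured after 48 h of chemical treatment (100 uM maximum, 0.5% DMSO vehicle). Expression comes from qRT-PCR normalized to endogenous controls.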

Read-out in experiment [2]: Hypoxia-inducible factor 1-alpha (Homo sapiens) (UniProt Q16665)
Description: LTEA_HepaRG_HIF1A: Life Technologies and Expression Analysis (LTEA) Assay for Hypoxia-inducible factor 1 (HIF1A) Trancription factor using HepaRG (AID 2283503). The procedure, abridged: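 HepaRG, 48 h exposure, 8-pt half-log series from 100 uM, 0.5% DMSO vehicle, duplicates. Readout: HIF1A transcript by qRT-PCR (Fluidigm array), housekeeping-normalised. Bidirectional curve fit vs DMSO baseline.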

Read-out in experiment [3]: 3-Hydroxy-3-Methylglutaryl-CoA Synthase 2 (HMGCS2), HMGCS2 (gene 3158)
The experiment in a line: LTEA_HepaRG_HMGCS2: Life Technologies and Expression Analysis (LTEA) Assay for 3-Hydroxy-3-Methylglutaryl-CoA Synthase 2 (HMGCS2) using HepaRG (AID 2283504). The procedure, abridged:
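HepaRG, plated 48 h then switched to serum-free induction media; cmpd 8-pt, max 100 uM, 1/2-log, 0.5% DMSO, n=2, 48 h. HMGCS2 mRNA by Fluidigm TaqMan qRT-PCR, ACTB/GAPDH/POLR2A norm; bidirectional fit vs DMSO.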

Read-out in another experiment: HGF (gene 3082)
The experiment in a line: LTEA_HepaRG_HGF: Life Technologies and Expression Analysis (LTEA) Assay for Hepatocyte Growth Facto (HGF) using HepaRG (AID 2283505). The procedure, abridged:
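Read-out is HGF transcript level by qRT-PCR, normalized to three housekeeping genes, fitted bidirectionally against 0.5% DMSO vehicle. Human HepaRG cells received test chemicals for 48 h at up to 100 uM.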

Read-out in experiment [4]: Insulin Like Growth Factor 1 (IGF1), IGF1 (gene 3479)
Description: LTEA_HepaRG_IGF1: Life Technologies and Expression Analysis (LTEA) Assay for Insulin Like Growth Factor 1 (IGF1) using HepaRG (AID 2283506). The procedure, abridged: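 Using human HepaRG liver cells, IGF1 transcript induction or suppression is measured 48 h after dosing across eight concentrations capped at 100 uM. Values derive from bidirectional concentration-response fitting with DMSO as baseline.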

Read-out in experiment [5]: Intercellular Adhesion Molecule 1 (ICAM1), ICAM1 (gene 3383)
The experiment in a line: LTEA_HepaRG_ICAM1: Life Technologies and Expression Analysis (LTEA) Assay for Intercellular Adhesion Molecule 1 (ICAM1) using HepaRG (AID 2283507). The procedure, abridged:
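Readout is qRT-PCR mRNA level, normalized to three housekeeping genes and fitted bidirectionally against 0.5% DMSO vehicle. Human HepaRG cultures received compound for 48 h, top concentration 100 uM with half-log dilutions.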

Read-out in experiment [6]: Interleukin 6 (IL6), IL6 (gene 3569)
Description: LTEA_HepaRG_IL6: Life Technologies and Expression Analysis (LTEA) Assay for Interleukin 6 (IL6) using HepaRG (AID 2283509). In short, it runs like this: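 HepaRG, ~100,000 cells/well, 48 h pre-culture; serum-free induction medium; cmpd 8-pt half-log from 100 uM, 0.5% DMSO, duplicate, 48 h. Lysis in RLT, TaqMan qRT-PCR; gain or loss vs DMSO.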

Read-out in experiment [7]: Interleukin 6 Receptor (IL6R), IL6R (gene 3570)
Description: LTEA_HepaRG_IL6R: Life Technologies and Expression Analysis (LTEA) Assay for Interleukin 6 Receptor (IL6R) using HepaRG (AID 2283510).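 For AC50: TaqMan qRT-PCR signal normalized to ACTB GAPDH and POLR2A housekeeping genes.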 In short, it runs like this:
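Concentration-response in human liver HepaRG cells: eight concentrations from 100 uM downward by half-logs, 48 h exposure, 0.5% DMSO vehicle. IL6R mRNA change measured by qRT-PCR and fitted in both directions relative to vehicle.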

Read-out in experiment [8]: Potassium channel subfamily K member 1 (KCNK1), KCNK1 (gene 3775)
Description: LTEA_HepaRG_KCNK1: Life Technologies and Expression Analysis (LTEA) Assay for Potassium channel subfamily K member 1 (KCNK1) using HepaRG (AID 2283511). The procedure, abridged: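 Gain or loss of KCNK1 mRNA is the read-out, quantified by qRT-PCR against three housekeeping genes after 48 h chemical treatment of human HepaRG liver cells. Concentrations ran from 100 uM downward in half-log steps, vehicle 0.5% DMSO.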

Read-out in experiment [9]: Keratin 19 (KRT19), KRT19 (gene 3880)
Description: LTEA_HepaRG_KRT19: Life Technologies and Expression Analysis (LTEA) Assay for Keratin 19 (KRT19) using HepaRG (AID 2283512). In short, it runs like this:
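KRT19 transcript levels, measured by Fluidigm qRT-PCR against three housekeeping genes, are fitted for gain or loss of signal relative to DMSO. Human HepaRG cells receive test chemicals (top 100 uM, half-log steps, 0.5% DMSO) for 48 hours.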

Read-out in experiment [10]: Lipase C (LIPC), LIPC (gene 3990)
The experiment in a line: LTEA_HepaRG_LIPC: Life Technologies and Expression Analysis (LTEA) Assay for Lipase C (LIPC) using HepaRG (AID 2283514). The procedure, abridged:
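Read-out is LIPC transcript level by TaqMan qRT-PCR, normalized to three housekeeping genes, after 48 h chemical treatment of human HepaRG liver cells. Curves span eight concentrations topping at 100 uM; activity in either direction scored relative to 0.5% DMSO.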

Read-out in experiment [11]: Lipoprotein lipase (LPL), LPL (gene 4023)
The experiment in a line: LTEA_HepaRG_LPL: Life Technologies and Expression Analysis (LTEA) Assay for Lipoprotein lipase (LPL) using HepaRG (AID 2283515). The procedure, abridged:
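Read-out is LPL transcript level by qRT-PCR, normalized to three housekeeping genes and fitted bidirectionally against the DMSO control. Human HepaRG cells received chemicals for 48 h at up to 100 uM.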

Read-out in experiment [12]: MicroRNA 122 (MIR122), gene 406906
The experiment in a line: LTEA_HepaRG_MIR122: Life Technologies and Expression Analysis (LTEA) Assay for MicroRNA 122 (MIR122) using HepaRG (AID 2283516). Note: the transcript read is the microRNA miR-122. The procedure, abridged: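 HepaRG, 48 h exposure, 8-pt half-log from 100 uM, 0.5% DMSO; TaqMan qRT-PCR; bidirectional fit vs DMSO.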

Read-out in experiment [13]: matrix metalloproteinase-10 (MMP10), MMP10 (gene 4319)
The experiment in a line: LTEA_HepaRG_MMP10: Life Technologies and Expression Analysis (LTEA) Assay for matrix metalloproteinase-10 (MMP10) using HepaRG (AID 2283517). The procedure, abridged: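 Gain or loss of MMP10 mRNA is fitted relative to the 0.5% DMSO vehicle. The human hepatic line HepaRG receives a 48-hour serum-free exposure, in duplicate, with a maximum concentration of 100 uM.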

Read-out in the next experiment: MYC, MYC (gene 4609)
The experiment in a line: LTEA_HepaRG_MYC: Life Technologies and Expression Analysis (LTEA) Assay for MYC using HepaRG (AID 2283518). The procedure, abridged:
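HepaRG, ~100,000 cells/well, collagen I; 48 h plating; serum-free induction medium; 48 h dosing, duplicate, 100 uM top, half-log, 0.5% DMSO; total RNA → qRT-PCR MYC; gain/loss fit vs DMSO.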

Read-out in experiment [14]: matrix metalloproteinase-3 (MMP3), MMP3 (gene 4314)
Description: LTEA_HepaRG_MMP3: Life Technologies and Expression Analysis (LTEA) Assay for matrix metalloproteinase-3 (MMP3) using HepaRG (AID 2283519). The procedure, abridged: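 HepaRG, human; 48 h dosing, 8 conc. (max 100 uM, half-log), duplicate, 0.5% DMSO. Readout: MMP3 transcript by Fluidigm TaqMan qRT-PCR, ACTB/GAPDH/POLR2A-normalised. Gain or loss fitted vs DMSO.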

Read-out in experiment [15]: Paternally Expressed 10 (PEG10), PEG10 (gene 23089)
The experiment in a line: LTEA_HepaRG_PEG10: Life Technologies and Expression Analysis (LTEA) Assay for Paternally Expressed 10 (PEG10) using HepaRG (AID 2283520).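 For AC50: PEG10 transcript by qRT-PCR normalised to ACTB GAPDH and POLR2A.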 The procedure, abridged:
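Chemicals tested on HepaRG cells for 48 h, highest concentration 100 uM. PEG10 expression assessed by qRT-PCR relative to DMSO control.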

Read-out in experiment [16]: Nuclear factor NF-kappa-B p105 subunit (Homo sapiens) (UniProt P19838)
Description: LTEA_HepaRG_NFKB1: Life Technologies and Expression Analysis (LTEA) Assay for Nuclear Factor Kappa B Subunit 1 (NFKB1) using HepaRG (AID 2283521). In short, it runs like this:
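Differentiated human HepaRG cells were exposed for 48 h in serum-free induction medium to eight concentrations (top 100 uM, half-log steps, 0.5% DMSO), in duplicate. NFKB1 mRNA was measured by TaqMan qRT-PCR, normalized to ACTB/GAPDH/POLR2A, and fitted bidirectionally against DMSO.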

Read-out in experiment [17]: JUN Transcription Factor, JUN (gene 3725)
Description: LTEA_HepaRG_JUN: Life Technologies and Expression Analysis (LTEA) Assay for JUN Transcription Factor using HepaRG (AID 2283513). The procedure, abridged: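 Human HepaRG liver cells receive test chemicals in 0.5% DMSO for 48 h across an eight-point range topping at 100 uM. Expression changes in JUN are scored in both directions against the DMSO vehicle.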

Hypoxia-inducible factor 1-alpha (Homo sapiens), sequence (Q16665 whole entry, looked up): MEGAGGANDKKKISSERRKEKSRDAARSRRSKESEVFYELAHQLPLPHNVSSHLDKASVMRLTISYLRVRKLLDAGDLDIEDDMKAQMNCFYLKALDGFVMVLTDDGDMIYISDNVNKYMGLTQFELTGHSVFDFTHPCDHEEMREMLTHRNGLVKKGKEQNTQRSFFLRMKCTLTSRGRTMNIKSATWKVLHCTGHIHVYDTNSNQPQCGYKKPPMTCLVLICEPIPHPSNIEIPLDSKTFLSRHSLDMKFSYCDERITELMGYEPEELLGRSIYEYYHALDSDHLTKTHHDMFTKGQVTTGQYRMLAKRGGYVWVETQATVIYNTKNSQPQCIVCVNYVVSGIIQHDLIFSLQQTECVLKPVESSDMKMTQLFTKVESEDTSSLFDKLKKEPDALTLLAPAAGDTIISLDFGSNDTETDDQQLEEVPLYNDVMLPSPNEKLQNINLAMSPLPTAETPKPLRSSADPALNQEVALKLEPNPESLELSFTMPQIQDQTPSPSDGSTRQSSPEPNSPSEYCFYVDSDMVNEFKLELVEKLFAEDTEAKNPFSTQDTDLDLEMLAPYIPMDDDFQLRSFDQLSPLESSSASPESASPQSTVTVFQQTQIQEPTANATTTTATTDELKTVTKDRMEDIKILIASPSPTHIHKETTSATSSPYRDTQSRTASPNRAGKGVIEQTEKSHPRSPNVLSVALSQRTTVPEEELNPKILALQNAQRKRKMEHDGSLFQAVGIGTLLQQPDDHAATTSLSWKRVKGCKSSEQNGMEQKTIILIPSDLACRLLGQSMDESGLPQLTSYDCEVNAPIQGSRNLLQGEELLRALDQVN
Nuclear factor NF-kappa-B p105 subunit (Homo sapiens), sequence (P19838 whole entry, looked up): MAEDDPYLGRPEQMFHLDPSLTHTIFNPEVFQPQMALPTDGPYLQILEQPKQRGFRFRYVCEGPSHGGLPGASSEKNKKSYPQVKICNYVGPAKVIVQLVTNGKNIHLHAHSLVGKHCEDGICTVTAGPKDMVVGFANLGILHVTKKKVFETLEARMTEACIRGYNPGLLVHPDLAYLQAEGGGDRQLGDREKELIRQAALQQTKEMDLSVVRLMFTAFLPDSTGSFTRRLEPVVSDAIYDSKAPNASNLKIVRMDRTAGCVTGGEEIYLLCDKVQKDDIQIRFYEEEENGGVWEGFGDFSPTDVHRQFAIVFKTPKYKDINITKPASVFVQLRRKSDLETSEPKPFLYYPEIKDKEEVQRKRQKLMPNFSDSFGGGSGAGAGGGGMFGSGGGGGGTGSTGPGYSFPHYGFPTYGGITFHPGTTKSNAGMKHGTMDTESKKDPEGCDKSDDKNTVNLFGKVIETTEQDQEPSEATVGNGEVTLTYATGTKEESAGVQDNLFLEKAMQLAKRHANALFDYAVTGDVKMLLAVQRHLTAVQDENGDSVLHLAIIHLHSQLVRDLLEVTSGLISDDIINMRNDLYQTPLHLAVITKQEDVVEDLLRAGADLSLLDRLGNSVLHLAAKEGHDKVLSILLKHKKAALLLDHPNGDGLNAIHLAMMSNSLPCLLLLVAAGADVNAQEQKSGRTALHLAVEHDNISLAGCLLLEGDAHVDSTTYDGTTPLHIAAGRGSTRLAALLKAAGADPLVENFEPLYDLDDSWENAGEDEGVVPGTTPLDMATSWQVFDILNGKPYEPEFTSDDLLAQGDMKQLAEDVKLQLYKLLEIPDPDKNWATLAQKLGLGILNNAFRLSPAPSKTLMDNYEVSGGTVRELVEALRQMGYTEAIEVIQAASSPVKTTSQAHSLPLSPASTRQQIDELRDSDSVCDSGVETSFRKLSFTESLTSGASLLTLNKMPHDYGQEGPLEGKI

What is called AC50 is the concentration giving half of the maximal activity seen. As to `CC[C@H](C)[C@H]1O[C@]2(C=C[C@@H]1C)C[C@@H]1C[C@@H](C/C=C(\C)[C@@H](O[C@H]3C[C@H](OC)[C@@H](O[C@H]4C[C@H](OC)[C@@H](NC)[C@H](C)O4)[C@H](C)O3)[C@@H](C)/C=C/C=C3\CO[C@@H]4[C@H](O)C(C)=C[C@@H](C(=O)O1)[C@]34O)O2`, the AC50 was 20.4 µM (active) in experiment [1]; 74.3 µM (active) in experiment [2]; 12.5 µM (active) in experiment [3]; 27.7 µM (active) in [4]; 28.9 µM (active) in experiment [5]; 21.3 µM (active) in experiment [6]. Moreover, the half-maximal activity concentration (AC50) in experiment [7] was 22.6 µM (active); in experiment [8], 22.5 µM (active); in experiment [11] it was 12.1 µM (active); in experiment [12] it was 55.6 µM (active); in [13], 29.4 µM (active); with MYC, MYC (gene 4609), 32 µM (active). The concentration at half-maximal activity (AC50) was 92.9 µM (active) in experiment [14] and 13.3 µM (active) in [15]. Further, the molecule was classed as inactive (in the experiment with HGF (gene 3082); in experiment [9]; in experiment [10]).
As to `CCCCOC(=O)[C@@H](C)Oc1ccc(Oc2ccc(C#N)cc2F)cc1`, the call (in experiment [1]; in experiment [2]; in the experiment with HGF (gene 3082); in [4]; in [5]; in experiment [6]) was inactive. For the same molecule, the molecule was called inactive in [7], in [8], in [9], in experiment [10], in experiment [12] and in experiment [13]. Moreover, the molecule was called inactive in experiment [14], in experiment [15] and in [16]. The AC50 in [3] is 25.8 µM (active); in [11], 40.4 µM (active).
Turning to `CCOC(=O)CC(SP(=O)(OC)OC)C(=O)OCC` (stereo unspecified), the molecule was classed as inactive (in experiment [1]; in experiment [2]; in experiment [3]; with HGF (gene 3082); in experiment [4]; in experiment [5]). For the same molecule, the call in experiment [6], in experiment [7], in [8], in experiment [9], in [17] and in experiment [10] was inactive. The call in experiment [11], in experiment [12], in [13], in [14], in [15] and in experiment [16] was inactive.
Turning to `S=C1NCCN1`, in experiment [1], the AC50 is 0.277 µM (active). Further, the molecule was classed as inactive (in [2]; in experiment [3]; with HGF (gene 3082); in [4]; in [5]; in [6]). Further, the call in [7], in [8], in experiment [9], in experiment [17], in [10] and in experiment [11] was inactive. Besides, the molecule was called inactive in experiment [12], in experiment [13], in experiment [14], in [15] and in [16].
Consider `CCOC(=O)COc1cc(-c2nn(C)c(OC(F)F)c2Cl)c(F)cc1Cl`, for which the outcome (in experiment [1]; in experiment [2]; in experiment [3]; with HGF (gene 3082); in [4]; in [5]) was inactive. Besides, the outcome in experiment [6], in [7], in experiment [8], in experiment [9], in [10] and in [11] was inactive. Also, the outcome in experiment [12] was “inactive”; in experiment [13] it was “inactive”; with MYC, MYC (gene 4609) it was “inactive”; in [14], “inactive”; in [15] it was “inactive”; in experiment [16] it was “inactive”.
For the molecule `CN(C)C(=O)Nc1cccc(C(F)(F)F)c1`, the molecule was called inactive (in experiment [1]; in experiment [2]; in experiment [3]; with HGF (gene 3082); in experiment [4]; in [5]). Also, the molecule was called inactive in [6], in experiment [7], in experiment [8], in experiment [9], in [17] and in experiment [11]. For the same molecule, the outcome in experiment [12], in [13], in experiment [15] and in experiment [16] was inactive. Also, the values for the AC50 in experiment [10] and in [14] were 50 µM (active) and 82.7 µM (active), respectively.
